These results are taken from PubChem BioAssay (NCI).

This is part of a sample that, as a whole, favours compounds with a hit. Of some 83,000 tested, about 20% had one in any assay.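 A percent growth of 40 corresponds to 60% growth inhibition; 0 means no net growth; -100 means all cells died. Active threshold: below 10.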 Unmarked numbers belong to inactive results. The source made the active and inactive calls.

Some test systems named below: HCT-15 colon; HT29 colon; SNB-75 CNS; SNB-19 CNS; U251 CNS; PC-3 prostate; SK-MEL-5 melanoma; LOX IMVI melanoma; SK-MEL-28 melanoma; SK-MEL-2 melanoma; EKVX NSCLC; SN12C renal; UO-31 renal; TK-10 renal; ACHN renal; CAKI-1 renal; A498 renal; CCRF-CEM leukemia; MOLT-4 leukemia; UACC-62 melanoma.
Common to all, as to experiment: NCI-60 one-dose screen, 48 h (100 = growth as untreated, 0 = no growth, -100 = all killed)
Common to all, as to conditions: 10 µM unless noted

Turning to `O=C(CC(C(=O)c1ccccc1)N1CCN(Cc2ccccc2)CC1)c1ccccc1` (stereo not drawn), the growth in the assay on HCT-15 colon is 57%; in the assay with HT29 colon, 54.7%; in the assay with SNB-75 CNS, 91.7%; in the assay with SNB-19 CNS, 99.4%; in the assay on U251 CNS it was 74.9%; in the assay on PC-3 prostate, 93.8%. Besides, the growth in the assay on SK-MEL-5 melanoma is 103%; in the assay on LOX IMVI melanoma it was 73.4%; in the assay on SK-MEL-28 melanoma, 112%; with SK-MEL-2 melanoma it was 104%; in the assay on EKVX NSCLC, 120%; with SN12C renal it was 99.3%. Moreover, the growth with UO-31 renal is 80%; with TK-10 renal, 96.6%; in the assay with ACHN renal, 41.8%; in the assay with CAKI-1 renal, 73.5%; in the assay with A498 renal, 74.6%; in the assay on CCRF-CEM leukemia, 8.48% (active). For the same molecule, the growth in the assay with MOLT-4 leukemia was 49.5%.
Consider `CCOc1cc(/C=C/C(=O)CC(=O)/C=C/c2ccc(OC(=O)CNc3nc4ccc(OC)cc4s3)c(OCC)c2)ccc1OC(=O)CNc1nc2ccc(OC)cc2s1`, for which the growth in the assay with HCT-15 colon was 43.4%; in the assay with HT29 colon it was -50.8% (active); with SNB-75 CNS it was 34.1%; in the assay with SNB-19 CNS it was 49%; in the assay with U251 CNS, 15.7%; in the assay on PC-3 prostate it was 35.3%. For the same molecule, the growth in the assay on SK-MEL-5 melanoma is 30.1%; in the assay with UACC-62 melanoma it was 55.8%; with SK-MEL-28 melanoma it was 39.5%; with SK-MEL-2 melanoma, 59.1%; in the assay on EKVX NSCLC, 41.7%; in the assay on SN12C renal, 59%. Also, the growth was 60.5% in the assay on TK-10 renal; 69.4% in the assay with ACHN renal; 75.9% in the assay on CAKI-1 renal; 91.6% in the assay with A498 renal; 4.63% (active) in the assay on CCRF-CEM leukemia; 4.13% (active) in the assay on MOLT-4 leukemia.
As for `O=c1[nH]cc(Nc2cc(Cl)c3nonc3c2[N+](=O)[O-])c(=O)[nH]1`, the growth was 103% in the assay with HCT-15 colon; 132% with HT29 colon; 119% in the assay with SNB-75 CNS; 95.4% in the assay with SNB-19 CNS; 98.6% in the assay on U251 CNS; 92.9% in the assay on PC-3 prostate. Moreover, the growth in the assay on SK-MEL-5 melanoma was 105%; in the assay on UACC-62 melanoma it was 94.9%; in the assay with SK-MEL-28 melanoma, 83.2%; in the assay on SK-MEL-2 melanoma, 20%; in the assay on EKVX NSCLC, 34%; with SN12C renal it was 107%. In addition, the growth was 89.3% in the assay on UO-31 renal; 125% with TK-10 renal; 92.9% with ACHN renal; 27% in the assay on CAKI-1 renal; 93.8% in the assay with A498 renal; 106% in the assay on CCRF-CEM leukemia. For the same molecule, in the assay with MOLT-4 leukemia, the growth was 91.1%.
Turning to `CCOC(=O)CNC(=O)C1(NC(=O)CNC(=O)OCc2ccccc2)CCCC1`, the growth in the assay with HCT-15 colon is 102%; with HT29 colon it was 105%; in the assay with SNB-75 CNS it was 83.9%; in the assay on SNB-19 CNS, 102%; with U251 CNS, 106%; in the assay with PC-3 prostate, 98.7%. Besides, the growth is 112% in the assay with SK-MEL-5 melanoma; 95.4% with LOX IMVI melanoma; 107% with SK-MEL-28 melanoma; 107% in the assay on SK-MEL-2 melanoma; 99.4% with EKVX NSCLC; 93.8% in the assay on SN12C renal. Further, the growth is 98.6% with UO-31 renal; 102% in the assay with TK-10 renal; 103% in the assay on ACHN renal; 95.2% with CAKI-1 renal; 102% with A498 renal; 102% in the assay with CCRF-CEM leukemia. The growth in the assay on MOLT-4 leukemia is 106%.
As for `CCOC(=O)Nc1ccc2c3c(cccc13)-c1ccccc1-2`, the growth in the assay on HCT-15 colon was 25.2%; in the assay with HT29 colon it was 5.04% (active); in the assay on SNB-75 CNS, 6.18% (active); in the assay on SNB-19 CNS, 45.1%; with U251 CNS, 34.5%; in the assay with PC-3 prostate, 49.8%. The growth in the assay on SK-MEL-5 melanoma was 33.6%; in the assay on UACC-62 melanoma, 30.5%; in the assay with SK-MEL-28 melanoma, 46%; with SK-MEL-2 melanoma, 24.8%; in the assay with EKVX NSCLC, 48.4%; in the assay with SN12C renal, 42.2%. Further, the growth in the assay with UO-31 renal is 21.1%; in the assay with TK-10 renal, 45.5%; with ACHN renal it was 50.6%; in the assay with CAKI-1 renal, 16.5%; in the assay on CCRF-CEM leukemia, 55.4%; in the assay with MOLT-4 leukemia, 36%.
Regarding `CC(C)C[C@H](NC(=O)/C=C/Cn1ccc2ccccc2c1=O)B(O)O`, the growth in the assay on HCT-15 colon is 67.5%; in the assay on HT29 colon, 8.43% (active); in the assay on SNB-75 CNS it was 50.2%; in the assay with SNB-19 CNS, 56.2%; in the assay on U251 CNS, 55.8%; in the assay on PC-3 prostate, 79.1%. Moreover, the growth with SK-MEL-5 melanoma was 23.5%; in the assay with UACC-62 melanoma, 17%; with SK-MEL-28 melanoma, 50.8%; in the assay on SK-MEL-2 melanoma, 24%; in the assay on SN12C renal, 54.7%; in the assay with UO-31 renal, 48.9%. In addition, the growth was 2.1% (active) in the assay with TK-10 renal; 31.7% in the assay with ACHN renal; 45.3% with CAKI-1 renal; -3.46% (active) in the assay with A498 renal; 12.2% with CCRF-CEM leukemia; 1.78% (active) with MOLT-4 leukemia.
As to `O=C(CC1Sc2ccccc2NC1=O)NNc1cccc(Cl)c1Cl` (stereo not drawn), the growth in the assay on HCT-15 colon was 97.1%; in the assay on HT29 colon, 93.4%; in the assay on SNB-75 CNS, 92.2%; in the assay with SNB-19 CNS, 77.7%; in the assay with U251 CNS it was 83.7%; in the assay with PC-3 prostate, 70.9%. Also, the growth in the assay with SK-MEL-5 melanoma is 85.5%; in the assay on UACC-62 melanoma, 85.1%; in the assay with SK-MEL-28 melanoma, 101%; in the assay with SK-MEL-2 melanoma, 87%; with EKVX NSCLC it was 91.3%; in the assay on SN12C renal, 87.5%. Also, the growth in the assay with UO-31 renal was 61.8%; in the assay with TK-10 renal it was 89.9%; in the assay on ACHN renal, 91.4%; with CAKI-1 renal, 90.4%; with A498 renal it was 61.5%; in the assay with CCRF-CEM leukemia, 70.8%. Also, the growth with MOLT-4 leukemia is 71.6%.
Turning to `C/C(=C\CCc1ccsc1)CC/C=C(\C)CCCN1CCSCC1`, the growth is 82.5% in the assay with HCT-15 colon; 88.1% with HT29 colon; 101% with SNB-75 CNS; 96.1% in the assay on SNB-19 CNS; 88.5% in the assay with U251 CNS; 80.4% with PC-3 prostate. In addition, the growth with SK-MEL-5 melanoma was 77.2%; in the assay with UACC-62 melanoma, 77%; with SK-MEL-28 melanoma, 94.6%; in the assay on SK-MEL-2 melanoma it was 89.3%; in the assay with SN12C renal it was 78.9%; with UO-31 renal, 59.9%. The growth was 108% with TK-10 renal; 94.7% in the assay with ACHN renal; 87.5% in the assay on CAKI-1 renal; 23.5% with A498 renal; 73.7% in the assay on CCRF-CEM leukemia; 81.2% in the assay with MOLT-4 leukemia.
